The record followed here is PubChem BioAssay AID485314 (National Center for Advancing Translational Sciences (NCATS), 2010).

The whole screen tested about 340,000 compounds, of which about 4,500 (1.3%) were called active. About 5% were inconclusive and are not listed. Only a selection was taken, and actives are over-represented in it overall. Values without a mark were called inactive. The call rests on the fitted dose curve; in most records, active means well fitted inhibition curve with a large enough effect; inconclusive means small, poorly fitted or top-dose-only effect, or another doubt; inactive means no such curve, though single readings can be large or run the other way.
On the % scale 0 is the no-effect control and ±100 the full control effect; potency means the concentration at half of the fitted maximal effect.

The target in the assay is DNA polymerase beta (Homo sapiens) (UniProt P06746). The experiment in a line: qHTS Assay for Inhibitors of DNA Polymerase Beta. To be noted: Pol beta primer extension/strand displacement, fluorescence kinetic; series mostly up to 114 µM; activity change, negative = inhibition: at the top concentration. An excerpt: The base excision repair system in human cells is a target for therapeutic modulation of the response to irradiation treatment and DNA-damaging drugs. A key enzyme in this system is the bi-functional DNA polymerase known as DNA polymerase Beta (Pol Beta). The following is a homogeneous kinetic assay to study the primer extension and strand-displacement reaction catalyzed by pol beta.
A stepwise description of the 1536-well assay is shown in next Table. Three microliters of reagents (buffer in column 3 and 4 as negative control and 10 nM Pol beta in columns 1, 2, and 5-48) was dispensed into 1,536-well black solid-bottomed plate. Compounds (23 nL) were transferred via Kalypsys pin tool equipped with 1536-pin array (10 nL slotted pins, V&P Scientific, San Diego, CA). The plates were incubated for 15 min at room temperature, and 1 uL substrate (50 nM final concentration) were added to start the reaction and immediately read at 0 min read on Viewlux reader. The plate were further incubated for 10 min at room temperature, and then read on Viewlux again. Throughout the screen, reagent bottle and all liquid lines were chilled and made light-tight to minimize reagent degradation. All screening operations were performed on a fully integrated robotic system (Kalypsys, San Diego, CA) containing one RX-130 and two RX-90 anthropomorphic robotic arms (Staubli, Duncan, SC). Library plates were screened starting from the lowest and proceeding to the highest concentration, and a double-dipping step of the highest concentration was required to access higher concentrations of compounds. Vehicle-only plates, with DMSO being pin-transferred to the entire column 5-48 compound area, were inserted uniformly at the beginning and the end of each library in order to monitor for and record any shifts in the background, which can be affected by reagent dispensers or loss in enzyme activity overtime. Screening data were corrected, normalized, and concentration-effect relationships were derived by using publicly-available curve fitting algorithms developed in-house (http://ncgc.nih.gov/pub/openhts). A four parameter Hill equation was fitted to the concentration-response data by minimizing the residual error between the modeled and observed responses.
With `Cc1cc(/C=C2/C(=O)NC(=O)N(Cc3ccco3)C2=O)c(C)n1-c1ccc(C(=O)O)cc1`, the Potency was 17.8 µM (active).

In the case of `Cc1nc2ccccc2c(=O)n1-c1ccc(Cl)cc1Cl`, the “activity change, negative = inhibition” value is 47.9%.

For the compound `CC(C)(C)c1ccc(CN2C(=O)CN=C(c3ccccc3)c3ccccc32)cc1`, the “activity change, negative = inhibition” value was 1.27%.

In the case of `COc1cccc(N2C(=O)NC(=O)/C(=C\c3cn(C)c4ccccc34)C2=O)c1`, the “activity change, negative = inhibition” value is -23%.

Consider `CCOCCc1c(O)[nH]c(=S)[nH]c1=O`, for which the Potency was 35.5 µM (active).

For `COc1ccccc1N1CCN(C(CNC(=O)Oc2ccccc2)c2cccnc2)CC1` (stereo not given), the “activity change, negative = inhibition” value is 21.6%.

On to `O=C1NC(=O)N(c2ccc(F)cc2)C(=O)/C1=C/c1ccc2c(c1)CCCN2Cc1ccccc1`, for which the “activity change, negative = inhibition” value was -25.1%.

For the compound `COc1ccccc1N=Nc1c(O)[nH]c(=S)[nH]c1=O`, the “activity change, negative = inhibition” value is -3.75%.

Consider `CN(C)c1ccc(/C=C2\CC3C4CC=C5CC(O)CCC5(C)C4CCC3(C)C2=O)cc1` (stereo not given), for which the “activity change, negative = inhibition” value is 15.5%.

In the case of `C[N+]12CN3CN(CN(C3)C1)C2`, the “activity change, negative = inhibition” value was 36.4%.

Consider `Cc1c(C(=O)O)cccc1-n1c(C)cc(/C=C2\C(=O)NC(=O)N(c3ccc4c(c3)OCO4)C2=O)c1C`, for which the Potency is 11.2 µM (active).

Consider `CCN1CCN(c2nc3c(c(=O)[nH]2)CCC3)CC1`, for which the “activity change, negative = inhibition” value is 40.3%.

For the compound `O=Cc1cn(Cc2ccc(F)cc2Cl)c2ccccc12`, the “activity change, negative = inhibition” value was -14.2%.

Take `COc1ccccc1N=C1SCCCN1C`: the “activity change, negative = inhibition” value is 2.97%.

On to `CCOc1ccc(-c2cc(C)n3nc(C(=O)Nc4ccc(C)c(C)c4)cc3n2)cc1`, for which the Potency was 8.91 µM (active).

On to `O=C1CC(=O)N(Cc2ccccc2)C(=O)N1CCCCCCN1C(=O)CC(=O)N(Cc2ccccc2)C1=O`, for which the Potency was 28.2 µM (active).

As for `Cc1cc2ccccn2c1C(C[N+](=O)[O-])c1c(F)cccc1Cl` (stereo not given), the “activity change, negative = inhibition” value is 26.7%.

Take `COc1ccc(CN2C(=O)NC(=O)/C(=C\c3ccc(OC)c(OC)c3OC)C2=O)cc1`: the “activity change, negative = inhibition” value was -16%.

For `O=C(CN1CCCC1=O)NCCc1ccccc1`, the “activity change, negative = inhibition” value is 0.404%.

As for `O=C1NC(=O)N(c2ccccc2)C(=O)/C1=C/c1ccc([N+](=O)[O-])s1`, the “activity change, negative = inhibition” value was -41.5%.

As to `O=C1NC(=O)N(Cc2ccco2)C(=O)/C1=C\c1cccn1CCOc1ccccc1`, the “activity change, negative = inhibition” value was 9.43%.

Take `Cc1cccc(Cn2cccc(C(=O)Nc3ccc4c(c3)OCCO4)c2=O)c1`: the “activity change, negative = inhibition” value is 0.23%.

As to `Cc1ccc(NC(=O)N(Cc2ccc3c(c2)OCO3)C2CCN(Cc3ccccc3)CC2)cc1F`, the “activity change, negative = inhibition” value was -0.703%.

Consider `OC(Cn1c2ccccc2c2ccccc21)C[n+]1ccccc1` (stereo not given), for which the “activity change, negative = inhibition” value was 38.7%.

As to `COc1ccc2c3c1O[C@H]1C[C@@H](O)C=C[C@@]31CCN(C)C2`, the “activity change, negative = inhibition” value was 11.5%.

Turning to `NCCc1c[nH]c2ccc(O)cc12`, the “activity change, negative = inhibition” value is 11.3% [at 57.1 µM].

`C=CCN(CC=C)C(=O)Nc1ccc(OCC)cc1`: the “activity change, negative = inhibition” value is -8.07%.

Consider `Cc1ccc(-c2nn(CCC#N)cc2C(=O)O)cc1C`, for which the “activity change, negative = inhibition” value was 11.6%.

Regarding `N[C@@H](Cc1c[nH]c2ccccc12)c1nnc(SCc2c(F)cccc2Cl)o1`, the “activity change, negative = inhibition” value was 4.81%.

Consider `C=CCN1CCC23c4c5ccc(O)c4O[C@H]2C(=O)CC[C@@]3(O)C1C5` (stereo not given in full), for which the “activity change, negative = inhibition” value was 16.9% [at 57.1 µM].

As for `COc1ccc(N2C(=O)/C(=C/c3ccco3)C(=O)NC2=S)cc1`, the Potency is 2.82 µM (active).

Consider `CCCCN1C2CCC1CC(OC(c1ccc(F)cc1)c1ccc(F)cc1)C2` (stereo not given), for which the “activity change, negative = inhibition” value is 16.4% [at 57.1 µM].

In the case of `Cc1cc(C=C2C(=O)NC(=O)NC2=O)c(C)n1-c1ccncc1`, the “activity change, negative = inhibition” value was -12.2%.

`Cc1nnc(NC(=O)c2cccn(Cc3cccc(F)c3)c2=O)s1`: the “activity change, negative = inhibition” value was 9.23%.

As to `CCN(CC)C(=O)c1ccc(NC(=O)c2sccc2-c2ccccc2)cc1`, the “activity change, negative = inhibition” value is -0.659%.

As for `CCOC(=O)c1ncn2c1[C@@H]1CCCN1C(=O)c1cc(OC)ccc1-2`, the “activity change, negative = inhibition” value is 12% [at 57.1 µM].

With `Cc1cccc(N2C(=O)NC(=O)/C(=C\c3cnn(-c4ccccc4)c3)C2=O)c1`, the Potency is 39.8 µM (active).

Consider `O=C(OCC1O[C@@H](OC(=O)c2cc(O)c(O)c(O)c2)[C@@H](OC(=O)c2cc(O)c(O)c(O)c2)[C@@H](OC(=O)c2cc(O)c(O)c(O)c2)[C@@H]1OC(=O)c1cc(O)c(O)c(O)c1)c1cc(O)c(O)c(O)c1` (stereo not given in full), for which the Potency is 0.158 µM (active).

For the compound `Cc1ccc(-n2c(/C=C/c3cccc(C(F)(F)F)c3)nc3ccccc3c2=O)cc1`, the “activity change, negative = inhibition” value is -1.25%.

Consider `Cc1ccccc1N1C(=O)NC(=O)/C(=C\c2cc(C)n(C)c2C)C1=O`, for which the “activity change, negative = inhibition” value was 3.72%.
